Drawing on PubChem BioAssay AID2665 (Vanderbilt High Throughput Screening Facility, 2010), this text covers % ACh max response for 71 compounds.

The target of experiment [1] is Muscarinic acetylcholine receptor M1 (Rattus norvegicus) (UniProt P08482). Put plainly: potentiation of ACh response at hM5 and rM1 – CHO cells, calcium, ACh EC10, single 30 µM, SAR follow-up (AID 2665).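 Also: 100% = response to a maximal acetylcholine concentration.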 The note with it: rat M1 potentiation, CHO calcium; at 30 µM; stronger effect = higher value.
Experiment [2] addresses Muscarinic acetylcholine receptor M5 (Homo sapiens) (UniProt P08912). The experiment is described as above. The following applies: CHO hM5 calcium flux, ACh EC10 potentiation; at 30 µM; stronger effect = higher value.

Activity calls are given as the source filed them. No rule for the calls is given here.

Sequence of Muscarinic acetylcholine receptor M5 (Homo sapiens) (P08912 whole entry, looked up): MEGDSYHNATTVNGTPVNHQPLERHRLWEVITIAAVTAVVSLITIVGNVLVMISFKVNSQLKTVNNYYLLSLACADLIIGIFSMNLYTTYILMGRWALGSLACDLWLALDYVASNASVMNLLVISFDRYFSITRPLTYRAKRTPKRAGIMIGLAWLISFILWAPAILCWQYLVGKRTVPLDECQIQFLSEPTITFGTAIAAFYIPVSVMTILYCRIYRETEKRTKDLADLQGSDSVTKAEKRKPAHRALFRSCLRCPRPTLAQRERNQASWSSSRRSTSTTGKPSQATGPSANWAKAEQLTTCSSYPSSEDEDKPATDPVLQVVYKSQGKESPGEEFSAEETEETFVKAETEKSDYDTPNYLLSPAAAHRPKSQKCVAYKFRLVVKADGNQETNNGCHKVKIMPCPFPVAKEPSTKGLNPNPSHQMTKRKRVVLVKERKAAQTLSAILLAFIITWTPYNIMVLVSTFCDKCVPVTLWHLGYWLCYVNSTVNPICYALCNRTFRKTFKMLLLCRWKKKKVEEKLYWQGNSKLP

With `Cc1ccc2c(c1)C(=O)C(=O)N2Cc1ccccc1C(F)(F)F`, the figures for the % ACh max response in experiment [1] and in experiment [2] were 17.8% and 30.6% (inactive), respectively.
For `Cc1ccccc1CN1C(=O)C(=O)c2cc(Cl)ccc21`, in that order: 27.6% and 47.3% (active).
The matching figures for `Cc1ccccc1CN1C(=O)C(=O)c2cc(OC(F)(F)F)ccc21`: 26.2% and 60% (active).
The matching figures for `O=C1C(=O)N(Cc2ccc(-c3ccc(F)nc3)cc2)c2ccccc21`: 41% and 46% (active).
As for `O=C1C(=O)N(Cc2ccc(F)cc2F)c2ccc(Cl)cc21`, the % ACh max response in experiment [1] was 32.4%; in experiment [2], 44.9% (active).
For `O=C1C(=O)N(Cc2ccc(OC(F)(F)F)cc2)c2ccccc21`, in that order: 54.7% and 60.5% (active).
The matching figures for `O=C1C(=O)N(Cc2ccc(C(F)(F)F)cc2)c2ccc(OC(F)(F)F)cc21`: 25.7% and 67.2% (active).
For `O=C1C(=O)N(Cc2ccc(Br)cc2F)c2c(Cl)ccc(Cl)c21`, in that order: 9.93% and 12.4% (inactive).
Turning to `Cc1ccccc1CN1C(=O)C(=O)c2cc(F)ccc21`, the values for the % ACh max response in experiment [1] and in experiment [2] were 37.7% and 40.8% (active), respectively.
For the compound `Cc1ccccc1CN1C(=O)C(=O)c2cccc(F)c21`, the values for the % ACh max response in experiment [1] and in experiment [2] were 30.2% and 27.5% (inactive), respectively.
For `Cc1ccc2c(c1)C(=O)C(=O)N2Cc1ccc(Br)cc1`, in that order: 19% and 24.1% (inactive).
The matching figures for `O=C1C(=O)N(Cc2ccc(Br)cc2)c2c(F)cccc21`: 62.7% and 51.7% (active).
For `COc1cccc(CN2C(=O)C(=O)c3cc(C)ccc32)c1`, in that order: 14.5% and 29.6% (inactive).
For `O=C1C(=O)N(Cc2ccc(F)cc2F)c2ccccc21`, the % ACh max response in experiment [1] was 44.8%; in experiment [2], 40.4% (active).
The matching figures for `Cc1ccccc1CN1C(=O)C(=O)c2ccccc21`: 43.2% and 36.3% (active).
For `COc1cccc(CN2C(=O)C(=O)c3cccc(Cl)c32)c1`, in that order: 46.9% and 38.7% (active).
The matching figures for `O=C1C(=O)N(Cc2c(F)cccc2F)c2c(Cl)cccc21`: 38.8% and 23.6% (inactive).
With `O=C1C(=O)N(Cc2ccc(OC(F)(F)F)cc2)c2c(Cl)cccc21`, the % ACh max response was 43.6% in experiment [1] and 72.3% (active) in experiment [2].
For `O=C1C(=O)N(Cc2ccc(OC(F)(F)F)cc2)c2ccc(OC(F)(F)F)cc21`, in that order: 13.8% and 58.9% (active).
For `Cc1cccc2c1N(Cc1c(F)cccc1F)C(=O)C2=O`, the values for the % ACh max response in experiment [1] and in experiment [2] were 17.3% and 14.4% (inactive), respectively.
`COc1ccc(CN2C(=O)C(=O)c3cc(Cl)ccc32)cc1`: the values for the % ACh max response in experiment [1] and in experiment [2] were 20.3% and 32.6% (inactive), respectively.
The matching figures for `O=C1C(=O)N(Cc2ccccc2Cl)c2ccc(OC(F)(F)F)cc21`: 12.3% and 51.9% (active).
For `COc1ccc(CN2C(=O)C(=O)c3cccc(Cl)c32)cc1`, in that order: 49.4% and 30.3% (active).
The matching figures for `O=C1C(=O)N(Cc2ccccc2F)c2c(F)cccc21`: 42.7% and 42.4% (active).
Take `O=C1C(=O)N(Cc2ccc(F)cc2F)c2c(F)cccc21`: the % ACh max response is 64.4% in experiment [1] and 68.9% (active) in experiment [2].
For `O=C1C(=O)N(Cc2ccc(Br)cc2F)c2ccc(Cl)cc21`, in that order: 29.9% and 30.4% (inactive).
The matching figures for `O=C1C(=O)N(Cc2ccc(Br)cc2F)c2c(F)cccc21`: 39.2% and 46.3% (active).
In the case of `O=C1C(=O)N(Cc2ccccc2C(F)(F)F)c2ccc(F)cc21`, the % ACh max response in experiment [1] is 47.8%; in experiment [2] it was 36.1% (active).
For `O=C1C(=O)N(Cc2ccccc2F)c2ccccc21`, in that order: 38.9% and 24.5% (active).
For `COc1cccc(CN2C(=O)C(=O)c3cc(F)ccc32)c1`, in that order: 32.3% and 41.6% (active).
The matching figures for `COc1cccc(CN2C(=O)C(=O)c3cccc(F)c32)c1`: 51.1% and 52% (active).
Take `O=C1C(=O)N(Cc2ccccc2Cl)c2c(F)cccc21`: the % ACh max response in experiment [1] is 18.5%; in experiment [2] it was 20.3% (inactive).
For `Cc1ccc2c(c1)C(=O)C(=O)N2Cc1ccc(OC(F)(F)F)cc1`, in that order: 13.8% and 18.9% (inactive).
For `COc1ccc(CN2C(=O)C(=O)c3c(Cl)ccc(Cl)c32)cc1`, in that order: 18.6% and 11.7% (inactive).
For `Cc1ccc2c(c1)C(=O)C(=O)N2Cc1ccccc1C`, in that order: 20.2% and 29.9% (inactive).
Turning to `O=C1C(=O)N(Cc2ccc(F)cc2F)c2ccc(F)cc21`, the % ACh max response in experiment [1] was 47.3%; in experiment [2] it was 60.3% (active).
The matching figures for `O=C1C(=O)N(Cc2ccccc2Cl)c2ccc(Cl)cc21`: 21.3% and 44.4% (active).
The matching figures for `COc1ccc(CN2C(=O)C(=O)c3cc(C)ccc32)cc1`: 14.1% and 21.2% (inactive).
The matching figures for `O=C1C(=O)N(Cc2c(F)cccc2F)c2ccc(OC(F)(F)F)cc21`: 13.6% and 29.8% (inactive).
Turning to `Cc1cccc2c1N(Cc1ccc(F)cc1F)C(=O)C2=O`, the % ACh max response is 32.6% in experiment [1] and 33.8% (inactive) in experiment [2].
For the compound `O=C1C(=O)N(CCc2ccc(Br)cc2)c2ccc(OC(F)(F)F)cc21`, the % ACh max response in experiment [2] was 81.1% (active).
`O=C1C(=O)N(Cc2ccccc2F)c2ccc(Cl)cc21`: the % ACh max response in experiment [1] is 23%; in experiment [2], 36.3% (inactive).
For `O=C1C(=O)N(Cc2ccc(C(F)(F)F)cc2)c2ccc(Cl)cc21`, in that order: 44.1% and 67.4% (active).
For `COc1ccc(CCN2C(=O)C(=O)c3cc(OC(F)(F)F)ccc32)cc1`, the % ACh max response in experiment [2] is 88.3% (active).
Turning to `CCCOc1ccc(-c2ccc(CN3C(=O)C(=O)c4ccccc43)cc2)cc1`, the % ACh max response in experiment [1] was 24.2%; in experiment [2], 48.6% (active).
The matching figures for `O=C1C(=O)N(Cc2ccc(Br)cc2)c2c(Cl)ccc(Cl)c21`: 12.1% and 20.7% (inactive).
The matching figures for `O=C1C(=O)N(Cc2c(F)cccc2F)c2c(F)cccc21`: 33.1% and 25.1% (inactive).
With `CCCOc1ccc(-c2ccc(CN3C(=O)C(=O)c4cc(OC(F)(F)F)ccc43)cc2)cc1`, the % ACh max response in experiment [2] is 31.8% (inactive).
`O=C1C(=O)N(CCc2ccc(Br)cc2)c2ccccc21`: the % ACh max response was 52.4% in experiment [1] and 65% (active) in experiment [2].
For `O=C1C(=O)N(Cc2ccc(-c3ccccc3)cc2)c2ccc(OC(F)(F)F)cc21`, the % ACh max response in experiment [2] is 82.7% (active).
Turning to `O=C1C(=O)N(Cc2ccc(-c3ccc(Cl)cc3)cc2)c2ccc(OC(F)(F)F)cc21`, the % ACh max response in experiment [2] was 45.5% (active).
As for `O=C1C(=O)N(Cc2ccc(-c3ccc(F)nc3)cc2)c2ccc(OC(F)(F)F)cc21`, in experiment [2], the % ACh max response is 78.8% (active).
As for `COc1ccc(-c2ccc(CN3C(=O)C(=O)c4cc(OC(F)(F)F)ccc43)cc2)cc1`, the % ACh max response in experiment [2] was 46% (active).
As for `COc1ccc(-c2ccc(CN3C(=O)C(=O)c4ccccc43)cc2)cc1`, the figures for the % ACh max response in experiment [1] and in experiment [2] were 20.1% and 30.8% (inactive), respectively.
With `O=C1C(=O)N(Cc2ccc(-c3ccsc3)cc2)c2ccc(OC(F)(F)F)cc21`, the % ACh max response in experiment [2] was 92.3% (active).
Same read-out and setting: for `Cn1cc(-c2ccc(CN3C(=O)C(=O)c4cc(OC(F)(F)F)ccc43)cc2)cn1` the value was 86.8% (active).
As to `COc1cccc(CN2C(=O)C(=O)c3cc(Cl)ccc32)c1`, the % ACh max response is 16.9% in experiment [1] and 27.9% (inactive) in experiment [2].
On to `O=C1C(=O)N(Cc2ccc(-c3ccc(Cl)c(Cl)c3)cc2)c2ccc(OC(F)(F)F)cc21`, for which the % ACh max response in experiment [2] was 73.5% (active).
As to `COc1ccc(CN2C(=O)C(=O)c3ccccc32)cc1`, the % ACh max response in experiment [1] is 43.6%; in experiment [2] it was 29.2% (active).
The matching figures for `O=C1C(=O)N(Cc2ccccc2Cl)c2c(Cl)ccc(Cl)c21`: 13.1% and 18.9% (inactive).
As to `O=C1C(=O)N(Cc2ccccc2C(F)(F)F)c2ccc(OC(F)(F)F)cc21`, the results for the % ACh max response in experiment [1] and in experiment [2] were 22.6% and 56.5% (active), respectively.
Turning to `O=C1C(=O)N(Cc2ccccc2C(F)(F)F)c2c(F)cccc21`, the results for the % ACh max response in experiment [1] and in experiment [2] were 41.3% and 30.9% (active), respectively.
With `COc1ccc(CN2C(=O)C(=O)c3cccc(F)c32)cc1`, the % ACh max response in experiment [1] was 54.6%; in experiment [2], 44.4% (active).
On to `O=C1C(=O)N(Cc2ccc(-c3cc(F)ccc3F)cc2)c2ccc(OC(F)(F)F)cc21`, for which the % ACh max response in experiment [2] is 80.9% (active).
`O=C1C(=O)N(Cc2c(F)cccc2F)c2c(Cl)ccc(Cl)c21`: the % ACh max response is 16.4% in experiment [1] and 12.2% (inactive) in experiment [2].
`O=C1C(=O)N(Cc2ccc(-c3ccc(Cl)nc3)cc2)c2ccc(OC(F)(F)F)cc21`: the % ACh max response in experiment [2] is 88.2% (active).
In the case of `O=C1C(=O)N(Cc2ccccc2F)c2c(Cl)cccc21`, the results for the % ACh max response in experiment [1] and in experiment [2] were 50.4% and 49.5% (active), respectively.
`O=C1C(=O)N(Cc2ccc(F)cc2F)c2c(Cl)ccc(Cl)c21`: the % ACh max response in experiment [1] is 17.2%; in experiment [2], 19.1% (inactive).
For the compound `COc1ccccc1-c1ccc(CN2C(=O)C(=O)c3cc(OC(F)(F)F)ccc32)cc1`, in experiment [2], the % ACh max response was 72.6% (active).
As to `O=C1C(=O)N(Cc2ccc(OC(F)(F)F)cc2)c2c(F)cccc21`, the results for the % ACh max response in experiment [1] and in experiment [2] were 51.8% and 57.7% (active), respectively.
Regarding `O=C1C(=O)N(Cc2ccc(F)cc2F)c2ccc(OC(F)(F)F)cc21`, the % ACh max response is 25.9% in experiment [1] and 61.9% (active) in experiment [2].
